# In all, about 5,500 compounds went through this assay and about 2,000 (36%) were called active. Inconclusive results (about 18%) are left out. This is one part of the list. Unmarked numbers belong to inactive results. Rule as the data show it: active = normalized growth mostly below about 0.91 (no sharp cut-off); inconclusive = no clear call, values can overlap the other calls; inactive = mostly above about 0.92.
# Assay: chemical genetic growth profiling, strain panel (AID 1159580);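 also: tested at 20 µM; growth read once vehicle control cultures reached saturation at 30 °C; 1 = growth at the plate median or of vehicle wells; lower values mean less growth of the strain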
# Details: S. cerevisiae deletion strains, growth OD
# [1] = locus YAR019C, strain CDC15, active compounds read low
# [2] = locus YBL105C, strain PKC1, active compounds read low
# [3] = locus YBR135W, strain CKS1, active compounds read low
# [4] = locus YBR136W, strain MEC1, active compounds read low
# [5] = locus YBR160W, strain CDC28, active compounds read low
# [6] = locus YDL017W, strain CDC7, active compounds read low
# [7] = locus YDL028C, strain MPS1, active compounds read low
# [8] = locus YDL101C, strain DUN1, active compounds read low
# [9] = locus YDL108W, strain KIN28, active compounds read low
# [10] = locus YDL132W, strain cdc53, active compounds read low
# [11] = locus YDL214C, strain PRR2, active compounds read low
# [12] = locus YDR052C, strain DBF4, active compounds read low
# [13] = locus YDR054C, strain cdc34, active compounds read low
# [14] = locus YDR226W, strain ADK1, active compounds read low
# [15] = locus YDR477W, strain SNF1, active compounds read low
# [16] = locus YER123W, strain YCK3, active compounds read low
# [17] = locus YER133W, strain GLC7, active compounds read low
# [18] = locus YFL009W, strain cdc4, active compounds read low
# [19] = locus YFL029C, strain CAK1, active compounds read low
# [20] = locus YFR003C, strain YPI1, active compounds read low
# [21] = locus YFR019W, strain FAB1, active compounds read low
# [22] = locus YFR028C, strain CDC14, active compounds read low
# [23] = locus YGR040W, strain KSS1, active compounds read low
# [24] = locus YGR052W, strain FMP48, active compounds read low
# [25] = locus YGR092W, strain DBF2, active compounds read low
# [26] = locus YHR030C, strain SLT2, active compounds read low
# [27] = locus YHR079C, strain IRE1, active compounds read low
# [28] = locus YHR082C, strain KSP1, active compounds read low
# [29] = locus YHR205W, strain SCH9, active compounds read low
# [30] = locus YIL147C, strain SLN1, active compounds read low
# [31] = locus YJL095W, strain BCK1, active compounds read low
# [32] = locus YJL128C, strain PBS2, active compounds read low
# [33] = locus YJL157C, strain FAR1, active compounds read low
# [34] = locus YJR016C, strain ILV3, active compounds read low
# [35] = locus YJR066W, strain TOR1 (second series), active compounds read low
# [36] = locus YJR066W, strain TOR1, active compounds read low
# [37] = locus YKL048C, strain ELM1, active compounds read low
# [38] = locus YKL067W, strain YNK1, active compounds read low
# [39] = locus YKL193C, strain SDS22, active compounds read low
# [40] = locus YKL203C, strain TOR2, active compounds read low
# [41] = locus YLR113W, strain HOG1, active compounds read low
# [42] = locus YLR133W, strain CKI1, active compounds read low
# [43] = locus YLR403W, strain SFP1, active compounds read low
# [44] = locus YML070W, strain DAK1, active compounds read low
# [45] = locus YMR001C, strain CDC5, active compounds read low
# [46] = locus YMR205C, strain PFK2 (second series), active compounds read low
# [47] = locus YMR277W, strain FCP1, active compounds read low
# [48] = locus YNL006W, strain LST8, active compounds read low
# [49] = locus YNL020C, strain ARK1, active compounds read low
# [50] = locus YNL161W, strain CBK1, active compounds read low
# [51] = locus YNL183C, strain NPR1, active compounds read low
# [52] = locus YNL207W, strain RIO2, active compounds read low
# [53] = locus YNL222W, strain SSU72, active compounds read low
# [54] = locus YNL307C, strain MCK1 (second series), active compounds read low
# [55] = locus YOL078W, strain AVO1, active compounds read low
# [56] = locus YOL136C, strain PFK27, active compounds read low
# [57] = locus YOR061W, strain CKA2, active compounds read low
# [58] = locus YOR119C, strain RIO1, active compounds read low
# [59] = locus YOR231W, strain MKK1, active compounds read low
# [60] = locus YOR329C, strain SCD5, active compounds read low
# [61] = locus YPL031C, strain PHO85, active compounds read low
# [62] = locus YPL153C, strain RAD53, active compounds read low
# [63] = locus YPL204W, strain HRR25, active compounds read low
# [64] = locus YPL209C, strain IPL1, active compounds read low
# [65] = locus YPL256C, strain CLN2, active compounds read low
# [66] = locus YPR025C, strain CCL1, active compounds read low
# [67] = locus YPR106W, strain ISR1, active compounds read low
# [68] = locus YPR111W, strain DBF20, active compounds read low
# [69] = strain NNK1, active compounds read low
# [70] = strain TSCII, active compounds read low
# [71] = locus YAL013W, strain DEP1, active compounds read low
# [72] = locus YBR229C, strain ROT2, active compounds read low
# [73] = locus YDR150W, strain NUM1, active compounds read low
# [74] = locus YEL061C, strain CIN8, active compounds read low
# [75] = locus YGR078C, strain PAC10, active compounds read low
# [76] = locus YHR087W, strain rtc3, active compounds read low
# [77] = locus YJR043C, strain POL32, active compounds read low
# [78] = locus YJR075W, strain HOC1, active compounds read low
# [79] = locus YLR039C, strain RIC1, active compounds read low
# [80] = locus YLR058C, strain SHM2 (second series), active compounds read low
# [81] = locus YLR085C, strain ARP6, active compounds read low
# [82] = locus YLR262C, strain YPT6, active compounds read low
# [83] = locus YML094W, strain GIM5, active compounds read low
# [84] = locus YMR219W, strain ESC1, active compounds read low
# [85] = locus YMR263W, strain SAP30, active compounds read low
# [86] = locus YNL153C, strain GIM3, active compounds read low
# [87] = locus YNL298W, strain CLA4 (second series), active compounds read low
# [88] = locus YNL322C, strain KRE1, active compounds read low
# [89] = locus YNR030W, strain Alg12, active compounds read low
# [90] = locus YPL055C, strain LGE1, active compounds read low
# [91] = locus YPL241C, strain CIN2, active compounds read low
# [92] = locus YPR135W, strain CTF4, active compounds read low
compound,measurement,setting,value
CCCCCCCCCCCCSc1ncn[nH]1,normalized growth,[1],0.985
same,normalized growth,[2],0.976
same,normalized growth,[3],0.968
same,normalized growth,[4],0.973
same,normalized growth,[5],0.971
same,normalized growth,[6],0.977
same,normalized growth,[7],0.976
same,normalized growth,[8],0.975
same,normalized growth,[9],0.969
same,normalized growth,[10],0.976
same,normalized growth,[11],0.735
same,normalized growth,[12],0.975
same,normalized growth,[13],0.98
same,normalized growth,[14],0.968
same,normalized growth,[15],0.734
same,normalized growth,[16],0.645
same,normalized growth,[17],0.88
same,normalized growth,[18],0.971
same,normalized growth,[19],0.981
same,normalized growth,[20],0.977
same,normalized growth,[21],0.443 (active)
same,normalized growth,[22],0.977
same,normalized growth,[23],0.817
same,normalized growth,[24],0.511 (active)
same,normalized growth,[25],0.595
same,normalized growth,[26],0.135 (active)
same,normalized growth,[27],0.254 (active)
same,normalized growth,[28],0.209 (active)
same,normalized growth,[29],0.294 (active)
same,normalized growth,[30],0.978
same,normalized growth,[31],0.279 (active)
same,normalized growth,[32],0.939
same,normalized growth,[33],0.728
same,normalized growth,[34],0.975
same,normalized growth,[35],0.738
same,normalized growth,[36],0.297 (active)
same,normalized growth,[37],0.821
same,normalized growth,[38],0.85
same,normalized growth,[39],0.976
same,normalized growth,[40],0.731
same,normalized growth,[41],0.479 (active)
same,normalized growth,[42],0.566 (active)
same,normalized growth,[43],0.447 (active)
same,normalized growth,[44],0.789
same,normalized growth,[45],0.976
same,normalized growth,[46],0.771
same,normalized growth,[47],0.975
same,normalized growth,[48],0.986
same,normalized growth,[49],0.523 (active)
same,normalized growth,[50],0.981
same,normalized growth,[51],0.444 (active)
same,normalized growth,[52],0.978
same,normalized growth,[53],0.972
same,normalized growth,[54],0.478 (active)
same,normalized growth,[55],0.973
same,normalized growth,[56],0.723
same,normalized growth,[57],0.84
same,normalized growth,[58],0.655
same,normalized growth,[59],0.439 (active)
same,normalized growth,[60],0.984
same,normalized growth,[61],0.542 (active)
same,normalized growth,[62],0.556 (active)
same,normalized growth,[63],0.556 (active)
same,normalized growth,[64],0.982
same,normalized growth,[65],0.318 (active)
same,normalized growth,[66],0.972
same,normalized growth,[67],0.991
same,normalized growth,[68],0.973
same,normalized growth,[69],0.983
same,normalized growth,[70],0.975
CCCCCCCCCCCCSc1nnc(N)s1,normalized growth,[71],1.01
same,normalized growth,[72],0.994
same,normalized growth,[8],1.05
same,normalized growth,[73],1.01
same,normalized growth,[74],1
same,normalized growth,[75],0.999
same,normalized growth,"locus YGR229C, strain SMI1, active compounds read low",0.977
same,normalized growth,[26],0.964
same,normalized growth,[76],1.02
same,normalized growth,"locus YJL187C, strain SWE1, active compounds read low",0.995
same,normalized growth,[77],0.984
same,normalized growth,[78],1.01
same,normalized growth,[79],0.981
same,normalized growth,[80],0.991
same,normalized growth,[81],0.953
same,normalized growth,[82],1
same,normalized growth,[83],1.12
same,normalized growth,[84],0.996
same,normalized growth,[85],0.968
same,normalized growth,"locus YMR307W, strain GAS1, active compounds read low",0.933
same,normalized growth,[86],1.02
same,normalized growth,[87],0.976
same,normalized growth,[88],0.983
same,normalized growth,[89],1.02
same,normalized growth,[90],1.02
same,normalized growth,[91],0.978
same,normalized growth,[92],1.21
NC(=NS(=O)(=O)c1cc(Cl)c(Oc2ccc([N+](=O)[O-])cc2Cl)c(Cl)c1)c1cccnc1,normalized growth,[71],1
same,normalized growth,[72],0.993
same,normalized growth,[8],0.976
same,normalized growth,[73],0.948
same,normalized growth,[74],1.01
same,normalized growth,[75],1
same,normalized growth,[26],0.924
same,normalized growth,[76],1.01
same,normalized growth,[77],1
same,normalized growth,[78],0.992
same,normalized growth,[79],1.09
same,normalized growth,[80],1.01
same,normalized growth,[81],1.05
same,normalized growth,[82],1.09
same,normalized growth,[83],1.01
same,normalized growth,[84],0.997
same,normalized growth,[85],0.95
same,normalized growth,"locus YNL128W, strain TEP1, active compounds read low",1.02
same,normalized growth,[86],0.992
same,normalized growth,[87],1.02
same,normalized growth,[88],1.01
same,normalized growth,[89],1.01
same,normalized growth,[90],0.912
same,normalized growth,[91],1.01
same,normalized growth,[92],0.96
N/C(=N/OC(=O)c1ccc([N+](=O)[O-])cc1)c1c(Cl)cccc1Cl,normalized growth,[1],0.939
same,normalized growth,[2],0.946
same,normalized growth,[3],0.949
same,normalized growth,[4],0.941
same,normalized growth,[5],0.967
same,normalized growth,[6],0.958
same,normalized growth,[7],0.948
same,normalized growth,[8],0.975
same,normalized growth,[9],0.952
same,normalized growth,[10],0.938
same,normalized growth,[11],0.91
same,normalized growth,[12],0.955
same,normalized growth,[13],0.94
same,normalized growth,[14],0.944
same,normalized growth,[15],0.764
same,normalized growth,[16],0.936
same,normalized growth,[17],0.805
same,normalized growth,[18],0.935
same,normalized growth,[19],0.953
same,normalized growth,[20],0.95
same,normalized growth,[21],0.825
same,normalized growth,[22],0.942
same,normalized growth,[23],0.848
same,normalized growth,[24],0.71
same,normalized growth,[25],0.465 (active)
same,normalized growth,[26],0.268 (active)
same,normalized growth,[27],0.536
same,normalized growth,[28],0.872
same,normalized growth,[29],0.449 (active)
same,normalized growth,[30],0.94
same,normalized growth,[31],0.418 (active)
same,normalized growth,[32],0.973
same,normalized growth,[33],0.863
same,normalized growth,[34],0.942
same,normalized growth,[35],0.598 (active)
same,normalized growth,[36],0.642
same,normalized growth,[37],1.02
same,normalized growth,[38],0.924
same,normalized growth,"locus YKL101W, strain HSL1, active compounds read low",0.911
same,normalized growth,[39],0.935
same,normalized growth,[40],0.758
same,normalized growth,[41],0.661 (active)
same,normalized growth,[42],0.898
same,normalized growth,[43],0.69
same,normalized growth,[44],0.883
same,normalized growth,[45],0.941
same,normalized growth,[46],0.905
same,normalized growth,[47],0.921
same,normalized growth,[48],0.958
same,normalized growth,[49],0.881
same,normalized growth,[50],0.954
same,normalized growth,[51],0.578
same,normalized growth,[52],0.915
same,normalized growth,[53],0.954
same,normalized growth,[54],0.613 (active)
same,normalized growth,[55],0.938
same,normalized growth,[56],0.936
same,normalized growth,[57],0.919
same,normalized growth,[58],0.746
same,normalized growth,[59],0.57 (active)
same,normalized growth,[60],0.954
same,normalized growth,[61],0.7
same,normalized growth,[62],0.693
same,normalized growth,[63],0.671
same,normalized growth,[64],0.955
same,normalized growth,[65],0.733 (active)
same,normalized growth,[66],0.955
same,normalized growth,[67],0.984
same,normalized growth,[68],0.979
same,normalized growth,[69],0.982
same,normalized growth,[70],0.942

# Source: PubChem BioAssay AID1159580 (chemical genetic matrix, 2015)
